# Test results: PubChem BioAssay AID1259415 (National Center for Advancing Translational Sciences (NCATS), 2018)
# In all, about 410,000 compounds went through this assay and about 18,000 (4.4%) were called active. Not shown: some 7% with an inconclusive outcome. Shown is part of a subset that was picked to be rich in actives. A number with no mark means an inactive call. Rule as the data show it: active = activity change below about -60%; inconclusive = no clear call, values can overlap the other calls; inactive = above about -39%.
# Test: qHTS Assay for inhibitors of the human cytomegalovirus (HCMV)
# Conditions: HFF cells, HCMV-luciferase reporter, 72 h; at 57.5 µM; hits give low values
# Procedure, shortened: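 Screen run at 2 compound doses on HFFs infected with reporter HCMV, MOI 1 PFU/cell. Luciferase activity from cell lysates at 72 h post infection gave inhibition relative to buffer-only and Salinomycin wells.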
# % is scaled to controls: 0 for no effect and ±100 for the full control effect.
row,SMILES,"activity change, negative = inhibition"
1,CCN(CC(=O)Nc1c(F)cccc1F)C(=O)c1ccc(S(=O)(=O)N2CCCCC2)cc1,-16.4%
2,CCS(=O)(=O)c1nc(S(=O)(=O)c2ccc(C)cc2)c(NCc2ccc(Cl)cc2)s1,-5.88%
3,COc1ccc(CCN2CC(C(=O)OCC(=O)NCc3ccccc3Cl)CC2=O)cc1OC (stereo unspecified),16.6%
4,CCOc1ccc(CCNC(=O)c2csc3c2CCCCC3)cc1,-5.3%
5,COc1ccc(C(C[N+](=O)[O-])n2nc(C)cc2C)cc1 (stereo unspecified),-11%
6,O=C(CCS(=O)(=O)c1ccccc1)N(Cc1cccnc1)c1nc2c(F)cccc2s1,112%
7,O=C(Cn1nnc(-c2ccccc2)n1)NC(=O)NC1CCCC1,11.9%
8,CN(C)CCOC(=O)C(c1ccccc1)C1(O)CCCC1 (stereo unspecified),31.9%
9,Cc1nn(-c2ccccc2)c(Cl)c1/C=N/NC(=O)c1nn(C)cc1[N+](=O)[O-],-99% (active)
10,COc1ccc(NC(=O)C2(C)Cc3c(-c4cccc(NC(C)=O)c4)ccnc3O2)cc1OC (stereo unspecified),16%
11,Cc1ccccc1OCC(=O)Nc1ccc(N2CCN(C(=O)C(C)C)CC2)c(Cl)c1,1.1%
12,CC(OC(=O)CN1C(=O)C2CCCCC2C1=O)C(=O)Nc1ncc(Cl)cc1Cl (stereo unspecified),22.5%
13,CC(C)(C)OC(=O)NNc1c2ccccc2nc2ccccc12,-89.2% (active)
14,O=C1CCCC2=C1C(c1cccs1)n1nc(SCc3ccccc3)nc1N2 (stereo unspecified),-15.6%
15,COc1ccc(NC(=O)CC2COc3ccccc3O2)c(OC)c1 (stereo unspecified),9.76%
16,C=CCC[C@@H](CCCCC)OC(=O)/C=C/[C@@H](O)[C@H](O)C[C@H](O)CC=C,-0.272%
17,COc1ccc(-c2cc(C(=O)NCc3cc(OC)c(OC)c(OC)c3)[nH]n2)cc1,3.93%
18,CN1CCN(/N=C/c2c[nH]c3ccccc23)CC1,41%
19,CCOC(=O)C1Cn2c(nc3c(c2=O)C(C)(CC)Cc2ccccc2-3)S1 (stereo unspecified),-19.7%
20,COc1cccc(-c2nnc(SCC(=O)N3CCC(C)CC3)o2)c1,-9.59%
21,COc1ccccc1/C=N\Nc1cc(C)nc(-n2nc(C)cc2C)n1,-94.4% (active)
22,CC(=O)Nc1cc(C(=O)NCc2ccc(F)cc2)ccc1Sc1ccc(F)cc1,-2.97%

row,SMILES,"activity change, negative = inhibition"
1,Cc1ccc(-c2nn(C(C)(C)C)c3ncnc(N)c23)cc1,-69.5% (active)
2,CCN(CC)C(=O)CSc1nnc(C2CCCCC2)o1,18.8%
3,NC(=O)c1ccc(N2CCCC2)nc1,9.29%
4,CC1(C)CCSC(/C=C/c2ccccc2)=N1,-97.3% (active)
5,CC1(C)CN(CCc2ccccc2)C(=O)[C@H]1CC(=O)Nc1ccc(Br)cc1,8.25%
6,CC1(C)CC(N2CCN(C(c3ccccc3)c3ccccc3)CC2)=CC(=[N+]2CCCCC2)C1,-98.5% (active)
7,COc1ccc(Cl)cc1NC(=O)CSc1nc(=O)[nH]c2c1CCCC2,31.1%
8,COC(=O)c1ccc(CSc2nnc(NC(C)C)s2)cc1,-2.57%
9,Cc1cccc(C)c1NC(=S)N1CCCCCC1,-64.3% (active)
10,CC(C)NC(=O)c1ccc(Sc2ccccc2)c([N+](=O)[O-])c1,-15.4%
11,CCC(C)N(C(=O)COC(=O)C1C(C(=O)OC)=C(C)NC(C)=C1C(=O)OC)C1CCS(=O)(=O)C1 (stereo unspecified),-15.8%
12,Cc1ccc(NC(=O)Cn2nnc3sc4c(c3c2=O)CCC(C)C4)cc1 (stereo unspecified),-19.7%
13,CC/C(C)=N/Nc1nc2sc3c(c2c(=O)[nH]1)CC(C)(C)OC3,-10.6%
14,CC(=O)NN1C(=O)c2ccccc2NC1c1ccccc1 (stereo unspecified),44.7%
15,O=C(NCCc1ccccc1)c1ccc2c(c1)N(Cc1ccc(F)cc1)C(=O)c1ccccc1S2(=O)=O,10.3%
16,COc1ccccc1CNC(=O)c1ccc(-n2c(C)cc3c2CCCC3)cc1,-28.5%
17,Cc1ccc(S(=O)(=O)N2CCN(c3ncnc4ccccc34)CC2)cc1,-87.3% (active)
18,O=[N+]([O-])/C=C/c1ccc2c(ccn2Cc2ccccc2)c1,-98% (active)
19,COc1ccccc1CNc1ccc(-c2nc(-c3ccccc3C)no2)cc1[N+](=O)[O-],3.35%
20,Cc1cc(C)cc(NC(=O)CCN2C(=O)c3ccccc3C2=O)c1,-12.5%
21,CC(C(=O)N1CCN(c2ccccc2F)CC1)c1ccc([N+](=O)[O-])cc1 (stereo unspecified),-11.5%
22,O=C(NN=Cc1ccco1)C(=O)Nc1ccc(Cl)c([N+](=O)[O-])c1,63.3%

row,SMILES,"activity change, negative = inhibition"
1,Cc1ccc(NC(=O)Cn2cnc3nc4c(cc3c2=O)CCCC4)cc1Cl,19.1%
2,Cc1cccc(C2CC(=O)Oc3c2c(=O)n(C)c2ccccc32)c1 (stereo unspecified),18.7%
3,CC(C)(C)c1ccc(CN2C(=O)CN=C(c3ccccc3)c3ccccc32)cc1,-79.6% (active)
4,Cc1cccc(CSc2nc3ccncc3n2CC(=O)N(C)C2CCCCC2)c1,19.5%
5,Cc1cccc(N2CCN(C(=O)c3ccc(Nc4nc5ccccc5n5nnnc45)cc3)CC2)c1C,9.29%
6,C#CCN(C[C@H]1[C@H](OC(=O)NC2CCCC2)[C@H](OC(=O)NC2CCCC2)C[C@H]2C(=O)N(c3ccccc3)C(=O)[C@@H]12)S(=O)(=O)c1ccc(C)cc1,-6.21%
7,CCOc1ccc(S(=O)(=O)Nc2ccc3oc4c(c3c2)CC(C)CC4)cc1 (stereo unspecified),33.8%
8,N#Cc1cccc(NC(=O)N[C@H]2CC[C@@]34CCCN3C(=O)CCC[C@H]4C2Cc2ccccc2)c1 (stereo partly specified),0.85%
9,CCOC(=O)C1CN(S(=O)(=O)c2ccc(F)cc2)C1,41%
10,Cc1ccccc1CSCCNC(=O)c1ccc(Cl)c(S(=O)(=O)N2CCOCC2)c1,-33.1%
11,CCc1cccc(-n2nnc(-c3nsc(NC(=O)c4ccc(C)cc4)n3)c2C)c1,-39.1%
12,COC(=O)CC1Oc2ccccc2-n2cc(-c3ccccc3)nc21 (stereo unspecified),-14.2%
13,O=c1c(=O)n(Cc2c(F)cccc2Cl)ccn1Cc1ccccc1,-4.43%
14,CCOC(=O)c1ccc2c(c1)N(Cc1cccc(OC)c1)C(=O)c1ccccc1S2(=O)=O,41.8%
15,Cc1cc(C(=O)COc2ccccc2Cl)c(C)n1C1CC1,-67.2% (active)
16,CCCNC(=O)c1nnc2n1CCN(C(=O)c1ccccc1OC)C2,-9.02%
17,COc1ccc(-c2cc(=O)oc3cc(OC(C)C(=O)Nc4ccc(CN5CCOCC5)cc4)ccc23)cc1 (stereo unspecified),-70.7% (active)
18,CC(=O)c1ccc(NC(=O)c2sc3nc4n(c(=O)c3c2C)CCCCC4)cc1,23.1%
19,COc1ccc(NC(=O)Nc2cccc(-c3noc(C)n3)c2)cc1,-15.1%
20,Cc1ccc(CNS(=O)(=O)c2ccc(-c3cc(C(F)(F)F)on3)s2)cc1,87.2%
21,CCn1c(C(=O)Nc2cc(Cl)ccc2C)cc2sc(Cl)cc21,-25.2%
22,CCOC(=O)c1c(NC(=O)c2ccc(S(=O)(=O)N3CCCC(C)C3)cc2)sc2c1CCN(C(C)C)C2 (stereo unspecified),-62.5% (active)

row,SMILES,"activity change, negative = inhibition"
1,CCOC(=O)N1CCN(C(=O)C2CCN(S(C)(=O)=O)CC2)CC1,-16.6%
2,C/C(=N/NC(=O)c1ccc(Br)o1)c1ccc(C)o1,80.2%
3,CCCCCCCCCCCCn1ccc(=N)cc1,-96.6% (active)
4,S=c1[nH]nc(CSCc2ccc(Cl)cc2Cl)n1-c1ccccc1,-18.3%
5,Cc1nn(-c2ccccc2)c(C)c1NC(=O)COC(=O)c1cc(Cl)ccc1O,9.57%
6,O=C(Nc1ccn(Cc2ccccc2)n1)c1n[nH]c([N+](=O)[O-])c1Cl,-0.724%
7,COc1ccccc1CN1CCC(CNC(=O)c2cnn(-c3ccccc3Cl)c2C2CCN(C(=O)OC(C)(C)C)CC2)CC1,-7.53%
8,CCOc1ccc(NC(=O)CCc2c(C)nn(-c3ccc(N4CCCC4)nn3)c2C)cc1,-23.2%
9,O=C(Cn1c(=O)n(-c2ccc(F)cc2)c(=O)c2sccc21)Nc1cccc(C(F)(F)F)c1,-5.68%
10,C=C(C)CNC(=S)Nc1ccc(S(=O)(=O)Nc2cnc3ccccc3n2)cc1,-30.9%
11,O=C(Nc1nccs1)c1cc(S(=O)(=O)N2CCOCC2)c(Cl)cc1Cl,32.2%
12,O=C(N/N=C/c1c(O)n(C2CC2)c(=S)[nH]c1=O)c1ccccc1,-8.42%
13,CCc1ccc(-c2nc(SCC(=O)NC3CCCC3)n[nH]2)cc1,-90.7% (active)
14,CCN1CCN(C(=O)C2CCN(S(=O)(=O)c3cc(Cl)ccc3Cl)CC2)CC1,10.9%
15,CC(=O)N1CCc2cc(S(=O)(=O)NC(Cc3ccccc3)C(=O)NCc3ccc(C)cc3)ccc21 (stereo unspecified),-12.2%
16,Cc1ccccc1-c1nc2cc(NC(=O)c3cccc(OCCC(C)C)c3)ccc2o1,-15.9%
17,OC(c1ccccc1)c1nc(-c2cnc3ccccc3c2)cs1 (stereo unspecified),184%
18,COc1ccc2nc3n(c(=O)c2c1)-c1ccc(Cl)cc1C(=O)NC3Cc1ccccc1 (stereo unspecified),-25.7%
19,CC(C)N1CCc2c(sc(NC(=O)Cc3ccccc3)c2C#N)C1,-9.26%
20,COc1cccc(CNC(=O)C2CCN(S(=O)(=O)c3ccc4c(ccn4C)c3)CC2)c1,16.9%
